From PubChem BioAssay (EPA / NIEHS) come the findings set out here.

The structures appear in SMILES notation. Calls of active or inactive are those of the source. The calls were made as follows: active = hit-call score of the fitted dose curve at least 0.9, where 1 is the maximum; inactive = score below 0.9.

What all share (settings): actives raise or lower the signal
Assay [1] in a line: CEETOX_H295R_11DCORT: CeeTox H295R High-throughput Steroidogenesis Assay for 11-Deoxycortisol (11DCORT) (AID 2283432).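 As to AC50: 11-deoxycortisol secreted into the medium measured by LC-MS/MS.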 The gist of the method: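 Steroidogenesis in human H295R cells: 48 h chemical exposure after forskolin priming, 11-deoxycortisol measured by LC-MS/MS.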
Assay [2] is described as follows: CEETOX_H295R_OHPREG: CeeTox H295R High-throughput Steroidogenesis Assay for OH-Pregnenolone (OHPREG) (AID 2283434). The gist of the method: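 Human adrenal H295R cells were prestimulated 48 h with 10 uM forskolin, then exposed 48 h to chemical in 0.1% DMSO. Medium 17alpha-hydroxypregnenolone was quantified by HPLC-MS/MS after MTBE extraction; bidirectional fitting versus DMSO baseline.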

Assay [3] is described as follows: CEETOX_H295R_CORTIC: CeeTox H295R High-throughput Steroidogenesis Assay for Corticosterone (CORTIC) (AID 2283437).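 Also: corticosterone secreted into medium quantified by mass spectrometry.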 The method in brief:
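H295R cells were prestimulated 48 h with 10 uM forskolin, then exposed 48 h to test chemical in 0.1% DMSO. Medium corticosterone was MTBE-extracted and quantified by HPLC-MS/MS; bidirectional fit versus DMSO baseline.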

A short description of assay [4]: CEETOX_H295R_CORTISOL: CeeTox H295R High-throughput Steroidogenesis Assay for Cortisol (AID 2283438). The method in brief: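 Human adrenocortical H295R cells (passage ≤10) received test chemicals for 48 h after forskolin priming. Secreted cortisol was measured by LC-MS/MS.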
A short description of assay [5]: CEETOX_H295R_DOC: CeeTox H295R High-throughput Steroidogenesis Assay for DOC (AID 2283439). The gist of the method: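 Secreted DOC was quantified from H295R media by HPLC-MS/MS after 48 h chemical exposure following 48 h forskolin (10 uM) prestimulation. Values were fitted in both directions relative to DMSO, the negative control and baseline.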
Assay [6] is described as follows: CEETOX_H295R_PROG: CeeTox H295R High-throughput Steroidogenesis Assay for Progesterone (PROG) (AID 2283442).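 As to AC50: human H295R adrenal cells primed with 10 µM forskolin before dosing.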 The method in brief: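 Progesterone secreted by human H295R cells was measured by LC-MS/MS following 48 h chemical exposure at 0.1% DMSO, preceded by 48 h forskolin (10 uM) stimulation. Same-well MTT viability; cytotoxic concentrations diluted 10- or 100-fold and retested.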

Assay [7] is described as follows: CEETOX_H295R_ANDR: CeeTox H295R High-throughput Steroidogenesis Assay for Androstenedione (ANDR) (AID 2283436). The gist of the method: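 H295R human adrenal cells (passages ≤10) were exposed to test chemicals for 48 h; androstenedione in medium was MTBE-extracted and quantified by HPLC-MS/MS against a 7-point standard curve. Bidirectional fitting used DMSO as baseline.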

Assay [8] is described as follows: CEETOX_H295R_TESTO: CeeTox H295R High-throughput Steroidogenesis Assay for Testosterone (TESTO) (AID 2283457).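 As to AC50: cells exposed to chemicals for 48 h before medium collection.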 The gist of the method:
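Testosterone secreted into the medium over 48 h by H295R cells (maximum passage 10) was quantified by LC-MS/MS after MTBE extraction. Fitted in both directions against DMSO, with concentrations diluted until MTT viability was ≥70%.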

Assay [9] in a line: CEETOX_H295R_ESTRADIOL: CeeTox H295R High-throughput Steroidogenesis Assay for Estradiol (AID 2283440).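 Also: estradiol secreted into medium quantified by LC-MS/MS after dansyl derivatisation.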 The gist of the method: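 Estradiol in spent medium measured by LC-MS/MS after dansyl chloride derivatisation. Forskolin-primed (10 uM, 48 h) human adrenal H295R cells received test chemical 48 h at 0.1% DMSO; concentrations lowered until MTT viability >/=70%.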
The nature of assay [10]: CEETOX_H295R_ESTRONE: CeeTox H295R High-throughput Steroidogenesis Assay for Estrone (AID 2283441).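 Also: estrone secreted into medium measured by LC-MS/MS after dansyl derivatization.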 The gist of the method:
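H295R cells; 48 h forskolin (10 uM) prestimulation; 48 h compound exposure, 0.1% DMSO final. Medium estrone: MTBE extraction, dansyl derivatization, HPLC-MS/MS. Bidirectional fit vs DMSO.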

Broadly, the AC50 is the concentration giving half of the maximal activity seen. On to `C=C1CC[C@H](O)C/C1=C/C=C1\CCC[C@]2(C)[C@@H]([C@H](C)/C=C/[C@H](C)C(C)C)CC[C@@H]12`, for which the AC50 was 19.8 µM (active) in [1]; 4.66 µM (active) in [2]; 42.5 µM (active) in assay [4]; 87.2 µM (active) in assay [5]; 84.3 µM (active) in assay [6]. The compound was called inactive in assay [3].
With `COc1ccc(N=Nc2cc(C)c(N=Nc3ccc(S(=O)(=O)O)cc3)cc2OC)cc1`, the compound was called inactive in assay [1], in assay [2], in [3], in assay [4] and in assay [5]. The AC50 in [6] was 50 µM (active).
As to `CCCCCCCCN1CCCC1=O`, the result in assay [1], in assay [2], in assay [3], in [4], in [5] and in assay [6] was inactive.
As for `OCc1cccc(Oc2ccccc2)c1`, the result in assay [2] and in assay [6] was inactive. Further, the AC50 in assay [7] and in [8] was 50 µM (active) each time.
Consider `CCc1cc(C(C)(C)C)c(O)c(C(C)(C)C)c1`, for which the result in assay [1], in [2], in [3], in assay [4], in assay [5] and in assay [6] was inactive.
In the case of `CC(C)Nc1nc(N)nc(Cl)n1`, the outcome in [1], in assay [2], in [3], in assay [4], in [5] and in assay [6] was inactive.
As for `CC=Cc1ccc(OCC)c(O)c1`, the compound was classed as inactive in assay [1], in [2], in assay [3], in assay [4] and in assay [5]. Moreover, in assay [6], the AC50 is 20.7 µM (active).
For `CCOC(=O)[C@@H](C)Oc1ccc(Oc2nc3ccc(Cl)cc3o2)cc1`, the call in assay [1], in assay [2], in assay [7], in assay [3], in assay [4] and in [8] was inactive. Further, the half-maximal activity concentration (AC50) in [5] is 22.8 µM (active); in [6], 25.7 µM (active).
For the compound `COCCc1ccc(OCC(O)CNC(C)C)cc1` (configuration not stated), in [1], the AC50 was 28.6 µM (active). The result in [2], in assay [3], in [4], in assay [5] and in assay [6] was inactive.
Consider `CC(C)(C)CC(C)(C)c1ccc(OCCOCC[N+](C)(C)Cc2ccccc2)cc1`, for which the compound was called inactive in [1], in [2], in assay [3], in [4], in assay [5] and in assay [9]. The call in assay [10] and in [6] was inactive.
